Bioassay records (PubChem BioAssay)
RE007 growth inh – less growth of the S. pombe RE007 Vpr strain; S. pombe RE007 Vpr strain, BacTiter-Glo ATP luminescence, 24 h; Potency, µM (titrated, usually from 92.2 µM), for the others: at the top dose activity change, negative = less growth, most hits filed as inhibitors; 0.21% of 360,000 active; active = well fitted falling curve with a large enough effect; inconclusive = small, poorly fitted or top-dose-only effect; inactive = no such curve, though single readings can be large or run the other way; also: nearly all actives have a fitted effect of over 50% in size
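Fission yeast strain RE007, carrying one chromosomally integrated HIV-1 vpr copy, was seeded at OD 0.01 in PMG+AL medium with 23 nL pinned compound. After 24 h at 30 °C and 99% humidity, viability was read by BacTiter-Glo luminescence.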
LmPK inh – LmPK (Leishmania mexicana) enzyme inhibition. Q27686. purified LmPK, Kinase-Glo ATP luminescence, 1 h. Potency, µM (doses to about 57.5 µM), for the others: top-dose activity change, negative = inhibition, actives largely listed as inhibitors. 0.37% of 290,000 active
Target sequence (Q27686 whole entry, looked up): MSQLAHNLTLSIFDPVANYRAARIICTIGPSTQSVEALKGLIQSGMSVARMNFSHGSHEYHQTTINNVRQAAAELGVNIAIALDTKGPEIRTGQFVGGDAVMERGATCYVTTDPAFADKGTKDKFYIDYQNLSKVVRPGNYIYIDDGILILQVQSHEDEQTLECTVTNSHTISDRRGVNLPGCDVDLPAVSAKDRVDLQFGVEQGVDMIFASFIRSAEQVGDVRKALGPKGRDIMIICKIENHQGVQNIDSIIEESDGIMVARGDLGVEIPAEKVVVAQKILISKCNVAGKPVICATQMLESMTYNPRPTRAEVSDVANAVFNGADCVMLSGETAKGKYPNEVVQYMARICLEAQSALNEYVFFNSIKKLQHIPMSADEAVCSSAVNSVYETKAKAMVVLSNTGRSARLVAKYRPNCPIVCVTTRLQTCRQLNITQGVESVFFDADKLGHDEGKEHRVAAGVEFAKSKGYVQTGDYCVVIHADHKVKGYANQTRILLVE
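qHTS format; LmPK 0.1 nM; substrates PEP 0.5 mM and ADP 0.1 mM. One-hour room-temperature incubation, then coupled luciferase luminescence; 0.5 nM enzyme wells mark activation.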
Tb PYK inh – blocks Trypanosoma brucei pyruvate kinase. TbPYK enzyme, Kinase-Glo Plus ATP luminescence, 45 min. Q57TT1. Potency, µM (highest dose often 76.8 µM), inactives show at the top dose activity, negative = inhibition, actives largely listed as inhibitors. 0.12% of 410,000 active. AID 624173; also: nearly all actives have a fitted effect of over 50% in size
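T. brucei PYK with substrate was exposed to pin-transferred compounds across a concentration series, then started with 130 uM ADP (final). After 45 min at room temperature, Kinase-Glo Plus luminescence was read, normalized and curve-fitted.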
Sm TGR inh – inhibitors of Schistosoma mansoni thioredoxin glutathione reductase; purified TGR, DTNB reduction, TNB absorbance 405 nm; 3% of 360,000 active; Potency, µM (top dose mostly 114 µM), for inactives: at the top dose activity change, negative = inhibition, usual class: inhibitors; also: nearly all actives have a fitted effect of over 60% in size
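Kinetic colorimetric format: TGR-catalysed, NADPH-driven DTNB reduction monitored via TNB absorbance. Enzyme dispensed at 20 nM; compound exposure 15 min at room temperature before reaction start.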
Active calls of the source: *; ? = inconclusive; nt = not tested or not shown; [ ] = another dose, or the depositor's remark. Hits are enriched below; roughly 3% of the tested compounds scored in any of these assays. Unless noted, calls follow the shape of the dose curve; as a rule, active = well fitted curve in the direction sought with a large enough effect; inconclusive = small, poorly fitted or top-dose-only effect, or another doubt; inactive = no such curve, though single readings can be large; an effect the other way counts as inactive or inconclusive. % is scaled to controls: 0 for no effect and ±100 for the full control effect; potency is read from the fitted curve at half-maximal effect.

SMILES	RE007 growth inh	LmPK inh	Tb PYK inh	Sm TGR inh
CC1(C(=O)NS(=O)(=O)c2ccccc2Cl)CCN1C(=O)C1(c2ccc(Cl)cc2)CCC1 (stereo not drawn)	10%	nt	0%	nt
CCOC(=O)C1=C(C)S/C(=C\N(C)C)C1=O	-22%	-3%	-7%	12%[11.4 µM]
O=C(C[C@H]1CC[C@H]2[C@@H](COC[C@@H](O)CN2Cc2cc(F)ccc2F)O1)NCc1ccc(Cl)cc1	-6%	nt	nt	nt
COc1cc(C(=O)Nc2ccccn2)cc(OC)c1OC	27%	-7%	-2%	-8%
CCOC(=O)N1CCN(C(=O)c2ccc(CS(=O)(=O)c3c(Cl)cccc3Cl)o2)CC1	3%	3%	-4%	45µM*
CCOC(=O)c1ccc(S(=O)(=O)N2CCC(N3CCCCCC3)CC2)cc1	-11%	nt	1%	nt
COc1ncc2nc(-c3cc(F)cc(F)c3)c(=O)n(CCc3ccccc3)c2n1	nt	nt	-11%	nt
COc1ccc(C(CCN2CCOCC2)c2c(O)cc(OC)cc2OC)cc1 (stereo not drawn)	-4%	-1%	0%	-13%
CCc1ccc(NS(=O)(=O)c2c(-c3ccccc3)csc2C(=O)OC)cc1	nt	nt	-1%	-3%
C=CCOc1ccc(C2/C(=C(/O)c3ccc4c(c3)CC(C)O4)C(=O)C(=O)N2CCCN2CCOCC2)cc1 (stereo not drawn)	2%	-1%	1%	0%
CCCCCc1c2c(cc(O)c1C(=O)O)OC(=O)c1cc(C(=O)CCCC)c(OC)cc1O2	13%	nt	-5%	nt
CN1CCN(C(=O)c2ccc(CS(=O)(=O)c3c(Cl)cccc3Cl)o2)CC1	4%	-1%	-7%	-10%
CCOC(=O)c1ccc(S(=O)(=O)N2CCN(Cc3cc4c(cc3O)OCO4)CC2)cc1	-5%	nt	4%	0.35µM*
N[C@@H](Cc1ccc(F)cc1)C(=O)O	-10%	nt	-1%	nt
CN(Cc1ccc(C(C)(C)C)cc1)c1cccc2ccccc12	nt	nt	0%	nt
O=C1NC(=O)C(=Cc2ccc(SC3CCCCC3)o2)C(=O)N1	-11%	-8%	?	40µM*
Cc1ccc2cc3cc(C(=O)N4CCN(Cc5ccccc5)CC4)sc3nc2c1	-12%	-2%	1%	-27%
COc1ccc2cc(-c3ccsc3)ncc2c1	-14%	nt	-4%	40µM*
CCOc1ccccc1CNC(=O)CN1C(=O)CCn2nc(-c3cn(C)c4ccccc34)cc21	nt	nt	-6%	1%
O=C1NC(=O)N(c2ccc3c(c2)OCO3)C(=O)/C1=C\c1ccc(N2CCCCC2)o1	-8%	3%	-17%	-22%
O=C(O)CCCc1ccc(N(CCCl)CCCl)cc1	-8%[18.4 µM]	1%	4%	50µM*
N#Cc1nc(-c2ccco2)oc1NCc1cccnc1	15%	-1%	-10%	89µM*
Cc1ccc2c(c1)C1CCCC3C1N2CC(=O)N3Cc1ccccc1 (stereo not drawn)	nt	-1%	nt	50µM*
Cc1cccc(OCC(=O)Nc2c(C)ccc3nsnc23)c1C	nt	nt	-6%	3%
Cc1c(C#N)c(NC(=O)CCl)n(Cc2ccc(F)cc2)c1C	-5%	9%	2%	4.5µM*
SMILES	RE007 growth inh	LmPK inh	Tb PYK inh	Sm TGR inh
CC1Cc2cc(/C(O)=C3/C(=O)C(=O)N(CCN4CCOCC4)C3c3ccc([N+](=O)[O-])cc3)ccc2O1 (stereo not drawn)	3%	-2%	2%	-18%
CCCN1CCC2(CC1)NC(C(=O)O)Cc1c2[nH]c2ccccc12 (stereo not drawn)	-12%	0%	-18%	25µM*
COc1ccc(C2NC3=C(CCCC3)C(C#N)(C#N)C2(C#N)C#N)cc1 (stereo not drawn)	nt	4%	nt	1.8µM*
C/C(CC(=O)Nc1ccc(N(C)C)cc1)=N\NC(=O)c1ccccc1O	-19%	6%	-2%	45µM*
O=C(NCCc1ccc(Cl)cc1)C(=O)NCC(c1cccs1)S(=O)(=O)c1cccs1 (stereo not drawn)	nt	nt	-7%	25µM*
COC(=O)CN1C(=O)[C@H]2[C@@H](c3ccc(C)o3)N3C(=O)CN(Cc4ccc(-c5ccccc5)cc4)C(=O)[C@@]3(C)[C@H]2C1=O	-5%	0%	?	10µM*
CC(=O)Nc1ccc(S(=O)(=O)N(C)CC(=O)OCC(=O)N2CCN(C(=O)c3ccco3)CC2)cc1	-10%	nt	-5%	50µM*
O=C(CCNc1cc(Cl)cc(Cl)c1)c1cccs1	-24%	2%	0%	?
C=CCn1c(CCSCc2ccccc2)n[nH]c1=S	8%	-27%	?	12%
CCC(=O)NC(c1cccs1)c1cc(Br)c2cccnc2c1O (stereo not drawn)	nt	nt	nt	-33%
CCn1nc(-c2ccccc2)c(-c2ccccc2)c(C(=O)Nc2ccc(S(N)(=O)=O)cc2)c1=O	nt	nt	-1%	7%
CCN(CC)c1ccc(CNc2ccc3c(c2)ncn3CC)cc1	-10%	-3%	1%	?
O=C(C#Cc1ccccc1)c1ccc([N+](=O)[O-])cc1	-26%	6%	2%	0.32µM*
NS(=O)(=O)c1ccc(-c2ccc(/C=C3\C(=O)Nc4ccccc43)o2)cc1	nt	6%	nt	-27%
CC(C)N(Cc1ccccc1)C(=O)CN1C(=O)CSc2ccc(S(=O)(=O)N3CCCC3)cc21	nt	nt	-2%	1%
CN1CCN(/N=C/c2nc(-c3ccc(Cl)cc3)n3ccccc23)CC1	-1%	4%	-5%	?
CCNC(=S)Nc1ccc(C)c(S(=O)(=O)Nc2ccccc2OC)c1	-10%	0%	1%	2.8µM*
COc1ccc(-c2cc(=O)c3cc(OCC(=O)OC(C)C)ccc3o2)cc1	nt	nt	7%	3%
COC(=O)c1cc(CSc2nnc(NC3CCCCC3)s2)oc1C	-17%	2%	-22%	45µM*
COc1cc(C(C(=O)NCC2CCCO2)N(C(=O)Cn2nnc3ccccc32)c2ccc(OC)c(OC)c2)ccc1O (stereo not drawn)	3%	0%	-4%	45µM*
O=C(O)c1cc(-c2ccc(/C=C3\NC(=O)N(c4ccccc4)C3=O)o2)ccc1Cl	1%	9%	-4%	50µM*
Cc1cc(Nc2ccccc2Cl)n2nc(-c3ccco3)nc2n1	nt	nt	-6%	?
C[N+]1(C)[C@@H]2CC(OC(=O)C(O)(c3cccs3)c3cccs3)C[C@H]1[C@@H]1O[C@@H]12 (stereo partly drawn)	nt	nt	4%	nt
CC(=O)c1ccc(OCc2cc(C(=O)N3CCC(c4ccncc4)CC3)no2)cc1	-7%	1%	1%	45µM*
Cc1n[nH]c(=S)n1-c1ccccc1	-17%	3%	?	17%
Cc1ccc(CCNS(=O)(=O)c2ccc3c(c2)CCN3C(=O)CCC(=O)O)cc1	nt	nt	1%	3%
CCc1nc2c(OCc3c(C)noc3C)cccn2c1N(C=O)Cc1ccc(OC)cc1	-16%	nt	5%	nt
C/C(=C(/CCOC(=O)c1ccccc1)SS/C(CCOC(=O)c1ccccc1)=C(\C)N(C=O)Cc1cnc(C)nc1N)N(C=O)Cc1cnc(C)nc1N	nt	nt	-10%	nt
